A selection: hits, their analogues and other compounds. The true share with any hit is near 11%.
HCV inh = qHTS Assay for Inhibitors of Hepatitis C Virus (HCV) | Huh7.5.1 HCVcc-Cre infection, luciferase reporter, 44 h | Potency, µM (series often up to 41.8 µM), actives largely listed as inhibitors | 340,000 tested, 3.4% active | AID 651820, 2012
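Seed cells (1,000/well) for 4 h; treat with compound and infect with HCVcc-Cre, moi about 0.5. Incubate 44 h, then detect luciferase activity.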
Pf growth 48h = Primary qHTS for delayed death inhibitors of the malarial parasite plastid, 48 hour incubation; 310,000 tested, 5.9% active; AID 504832, 2011; P. falciparum luciferase growth in erythrocytes, 48 h; Potency, µM (doses to about 28.7 µM), actives largely listed as inhibitors
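First compound was added to culture medium, then infected red cells at 0.1% parasitemia and 2% hematocrit (final). After incubation at 37 C under 5% CO2, luciferase detection reagent was dispensed and light output recorded.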
AmpC inh detg = qHTS Inhibitors of AmpC Beta-Lactamase (assay with detergent); P00811; AmpC hydrolysis of nitrocefin, absorbance 480 nm, 0.01% Triton; Potency, µM (highest dose often 114 µM), most hits filed as inhibitors; 370,000 tested, 0.041% active; also: nearly all actives have a fitted effect of over 25% in size
Target sequence (P00811 whole entry, looked up): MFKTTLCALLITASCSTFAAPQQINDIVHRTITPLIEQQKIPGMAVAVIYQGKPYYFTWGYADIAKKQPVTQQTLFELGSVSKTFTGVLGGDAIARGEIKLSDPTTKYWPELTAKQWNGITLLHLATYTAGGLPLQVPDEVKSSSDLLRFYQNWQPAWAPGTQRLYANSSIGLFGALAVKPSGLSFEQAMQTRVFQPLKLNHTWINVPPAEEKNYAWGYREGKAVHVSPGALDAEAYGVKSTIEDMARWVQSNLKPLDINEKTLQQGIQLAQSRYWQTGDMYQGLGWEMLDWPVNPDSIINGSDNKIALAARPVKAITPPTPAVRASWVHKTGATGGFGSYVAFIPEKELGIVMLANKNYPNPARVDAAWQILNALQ
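AmpC (5.3 nM in the dispensed reagent) in 20 mM phosphate pH 7.0 with 0.01% (detergent screen) or 0.0001% Triton X-100 was preincubated with compounds for 15 min at room temperature. Nitrocefin was then added from an 800 uM solution, and hydrolysis was followed at 480 nm.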
Pf growth 96h = Primary qHTS for delayed death inhibitors of the malarial parasite plastid, 96 hour incubation; P. falciparum luciferase reporter growth, 96 h; Potency, µM (top dose mostly 28.7 µM), actives largely listed as inhibitors; 320,000 tested, 6.9% active; AID 504834, 2011
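Erythrocytes infected with luciferase-expressing P. falciparum were dispensed at 2% hematocrit and 0.05% parasitemia (final), then incubated with compounds 96 hours at 37 C in 5% CO2. Luminescence after detection reagent addition reported growth.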
AMA1-RON2 inh = qHTS for Inhibitors of AMA1-RON; Towards Development of Antimalarial Drug Lead: Primary Screen. AlphaScreen AMA1-biotinylated RON2 peptide binding. Potency, µM (doses to about 58.2 µM), actives largely listed as inhibitors. 360,000 tested, 0.2% active. AID 720542, 2013; also: nearly all actives have a fitted effect of over 45% in size
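AMA1 (3D7) with his tag at 25 nM final met compounds first, then biotinylated RON2 peptide at 25 nM; detection used donor plus acceptor beads, 10 µg/mL apiece, read by AlphaScreen after 30 min at room temperature.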
AmpC inh no detg = qHTS Inhibitors of AmpC Beta-Lactamase (assay without detergent); 330,000 tested, 0.52% active; AID 485341, 2010; Potency, µM (doses to about 57.1 µM), hits mostly inhibitors; AmpC nitrocefin hydrolysis, absorbance 480 nm, 0.0001% Triton; also: nearly all actives have a fitted effect of over 20% in size
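20 mM phosphate pH 7.0 + 0.01% (detergent screen) or 0.0001% Triton X-100; 5.3 nM AmpC reagent; cpd preinc 15 min RT; nitrocefin (800 uM stock) to start; A480 q20 s × 4 min; Activity was normalised to no-enzyme and no-compound control wells.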
Hits are given with their value; [ ] = another dose, or the depositor's remark. Calls follow the shape of the dose curve; as a rule, active = well fitted curve in the direction sought with a large enough effect; inconclusive = small, poorly fitted or top-dose-only effect, or another doubt; inactive = no such curve, though single readings can be large; an effect the other way counts as inactive or inconclusive.

CCCC(=O)NC(Nc1cc(C(F)(F)F)ccc1Cl)C(Cl)(Cl)Cl (centres undefined) was read as HCV inh inconclusive, Pf growth 48h 11.7µM, AmpC inh detg inactive, Pf growth 96h inconclusive, AMA1-RON2 inh inactive and AmpC inh no detg inactive.
Screening O=C1C=C(Nc2cccc3cccnc23)c2ccccc2C1=O returned HCV inh inconclusive, Pf growth 48h 2.1µM, AmpC inh detg inactive, Pf growth 96h inactive, AMA1-RON2 inh inactive and AmpC inh no detg inactive.
For COc1cccc(CNC(=O)N2CCc3c(sc4c3CCCC4)C2c2ccc(F)cc2)c1 (centres undefined) the results were AmpC inh detg inactive.
For O=C(CSc1nnc(COc2ccccc2Cl)o1)NC(=O)NC1CCCC1 the results were HCV inh inactive, Pf growth 48h inactive, AmpC inh detg inactive, Pf growth 96h 12µM, AMA1-RON2 inh inactive and AmpC inh no detg inactive.
For CC(=O)OC(C(=O)NC1CCCCC1)c1ccccc1F (centres undefined) the results were HCV inh inactive, Pf growth 48h inactive, AmpC inh detg inactive, Pf growth 96h 9.3µM, AMA1-RON2 inh inactive and AmpC inh no detg inactive.
O=c1c2ccccc2oc2cc(-c3ccc4cc[nH]c4c3)ccc12 was read as HCV inh inactive, AMA1-RON2 inh inactive and AmpC inh no detg inactive.
For COc1ccc(CC(=O)Nc2nc(C)cs2)cc1OC the results were HCV inh inconclusive, Pf growth 48h inactive, AmpC inh detg inconclusive, Pf growth 96h 12µM, AMA1-RON2 inh inactive and AmpC inh no detg inactive.
`CC1CCC(NC(=O)C2CCN(c3nc4ccccc4s3)CC2)CC1` (centres undefined) gave HCV inh 10µM, Pf growth 48h inactive, AmpC inh detg inactive, Pf growth 96h inactive, AMA1-RON2 inh inactive and AmpC inh no detg inactive.
COC(=O)CSc1nnc(-c2c[nH]c3ccccc23)o1 was read as HCV inh inactive, Pf growth 48h inactive, AmpC inh detg inactive, Pf growth 96h inconclusive, AMA1-RON2 inh inactive and AmpC inh no detg inactive.
`Cc1ccc(C)c(NC(=O)CN2CCN(C3CCCCC3)C(=O)C2=O)c1` gave AmpC inh detg inactive.
For Cc1cc(NC(=O)CSCC(=O)N(c2ccc(F)cc2)C(C(=O)NC2CCCCC2)c2ccc(O)c(O)c2)no1 (centres undefined) the results were HCV inh inactive, Pf growth 48h inconclusive, AmpC inh detg inactive, Pf growth 96h 15µM, AMA1-RON2 inh inactive[11.6 µM] and AmpC inh no detg inactive.
For CCn1cnc2c(=O)oc3ccc(S(=O)(=O)N4CCN(c5cc(C)ccc5C)CC4)cc3c21 the results were AmpC inh detg inactive.
Screening Cc1nc2ncnn2c(N2CCN(c3cccc(C(F)(F)F)c3)CC2)c1C returned HCV inh 0.89µM, Pf growth 48h inconclusive, AmpC inh detg inactive, Pf growth 96h inactive, AMA1-RON2 inh inactive and AmpC inh no detg inactive.
CCOC(=O)c1ccc(NC(=O)C(CC)Sc2nc3ccncc3[nH]2)cc1 (centres undefined) was read as AmpC inh detg inactive.
For O=c1c(Cc2ccc(Cl)cc2Cl)c(O)ccn1Cc1ccc(Cl)cc1 the results were HCV inh inactive, Pf growth 48h 4.15µM, AmpC inh detg inactive, Pf growth 96h inconclusive, AMA1-RON2 inh inactive and AmpC inh no detg inactive.
Screening CSc1nnc2c(n1)OC(c1cccc(O)c1Cl)Nc1ccccc1-2 (centres undefined) returned AmpC inh detg inactive.
Screening COc1cccc(CNC(=O)c2sc3nc4n(c(=O)c3c2C)CCC4)c1 returned AmpC inh detg inactive.
`Cc1cccc(NC(=O)c2cnc3ccccn3c2=O)c1` gave HCV inh inactive, Pf growth 48h inactive, AmpC inh detg inconclusive, Pf growth 96h 11.7µM, AMA1-RON2 inh inactive and AmpC inh no detg inactive.
`Clc1ccc(-c2csc(=Nc3ccccc3)n2Cc2ccc3c(c2)OCO3)cc1` gave AmpC inh detg inactive.
For O=C(Nc1ccc2oc(-c3ccccc3Cl)nc2c1)c1cncc(Br)c1 the results were HCV inh 18µM, Pf growth 48h inactive, AmpC inh detg inactive, Pf growth 96h inactive, AMA1-RON2 inh inactive and AmpC inh no detg inactive.
`Cc1ccccc1N=Nc1ccc(N=Nc2c(O)ccc3ccccc23)c(C)c1` gave Pf growth 48h inactive and Pf growth 96h inactive.
`COC(=O)c1c(SC)nc2ccccc2c1OCc1cccc(C)c1` gave AmpC inh detg inactive.
For N=c1oc2c3c4c(cc2cc1C(=O)Nc1ccccc1)CCCN4CCC3 the results were HCV inh 7.94µM, AmpC inh detg inactive, Pf growth 96h 13.1µM, AMA1-RON2 inh inactive and AmpC inh no detg inactive.
`COc1ccc2c(c1)c1c(c(=O)n(-c3ccccc3C)c(=O)n1Cc1cccc(C(F)(F)F)c1)n2C` gave AmpC inh detg inactive.
Screening Cc1ccc2nc3c(cc(C(=O)NCC4CCCO4)c(=N)n3C(C)C)c(=O)n2c1 (centres undefined) returned AmpC inh detg inactive.
COc1ccc(NC(=O)C2CCCN(S(=O)(=O)c3ccc4c(c3)CC(C)N4C(C)=O)C2)cc1 (centres undefined) was read as HCV inh inconclusive, Pf growth 48h 13µM, AmpC inh detg inactive, Pf growth 96h inactive, AMA1-RON2 inh inactive and AmpC inh no detg inactive.
`COC(=O)c1ccc(NC(=O)c2c(-c3ccccc3)c(-c3ccccc3)nn(C)c2=O)cc1` gave AmpC inh detg inactive.
For O=S(=O)(c1ccc(F)cc1)N1CCCc2ccccc21 the results were Pf growth 48h inactive, AmpC inh detg inconclusive, Pf growth 96h 1.65µM and AmpC inh no detg inactive.
